Where “and” joins values, the source holds several entries; their conditions need not be identical. Identical values can stand only once. Some compounds were tested as several samples or in several runs, with calls that do not always agree. Calls of active or inactive are those of the source. The calls were made as follows: active = hit-call score of the fitted dose curve at least 0.9, where 1 is the maximum; inactive = score below 0.9.
Columns and labels:
[1] = read-out: Urokinase-type plasminogen activator receptor (uPAR), PLAUR (gene 5329); experiment: BSK_4H_uPAR: BioMAP Diversity Plus: 4H Assay for Urokinase-type plasminogen activator receptor (uPAR) Biomarker Activity (AID 2283030); conditions: primary human endothelial cells (HUVEC); actives raise or lower the signal
Summary of the method: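 Cell-surface uPAR ELISA signal, measured 24 h after dosing human umbilical vein endothelial cells, was analyzed with bidirectional fitting relative to DMSO. Parallel SRB staining of total protein tracked overt cytotoxicity.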

[2] = read-out: Vascular endothelial growth factor receptor 2 (Homo sapiens) (UniProt P35968); experiment: BSK_4H_VEGFRII: BioMAP Diversity Plus: 4H Assay for Vascular endothelial growth factor receptor 2 (VEGFR2) Biomarker Activity (AID 2283031); conditions: primary human endothelial cells (HUVEC); actives raise or lower the signal;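 as to AC50: cell-surface VEGFR2 protein level quantified by ELISA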
Summary of the method: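 ELISA read-out of VEGFRII in primary human umbilical vein endothelium, taken 24 h after chemical treatment. Responses are expressed relative to DMSO, with bidirectional fitting.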

[3] = read-out: Human Leukocyte Antigen - DR isotype (HLADR), HLA-DRA (gene 3122); experiment: BSK_BE3C_HLADR: BioMAP Diversity Plus: BE3C Assay for Human Leukocyte Antigen - DR isotype (HLADR) Biomarker Activity (AID 2283032); conditions: primary human bronchial epithelial cells; actives raise or lower the signal
Summary of the method: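 Signal came from an ELISA for HLA-DR in human bronchial epithelial primary cells harvested 24 h after treatment; gain- and loss-of-signal fitting used DMSO controls as reference.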

[4] = read-out: Vascular cell adhesion molecule 1 (VCAM1), VCAM1 (gene 7412); experiment: BSK_4H_VCAM1: BioMAP Diversity Plus: 4H Assay for Vascular cell adhesion molecule 1 (VCAM1) Biomarker Activity (AID 2283033); conditions: primary human endothelial cells (HUVEC); actives raise or lower the signal
Summary of the method: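 Endpoint derived from bidirectional fitting against DMSO controls of VCAM-1 ELISA signal in umbilical vein endothelial cells sampled at 24 h following treatment.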

[5] = read-out: Interferon-gamma inducible Protein 10 (IP10), CXCL10 (gene 3627); experiment: BSK_BE3C_IP10: BioMAP Diversity Plus: BE3C Assay for Interferon-gamma inducible Protein 10 (IP10) Biomarker Activity (AID 2283034); conditions: primary human bronchial epithelial cells; actives raise or lower the signal
Summary of the method: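 Using primary human bronchial epithelial cultures, the assay captures IP-10 by ELISA one day (24 h) after exposure. Parallel SRB staining of total protein flags overt cytotoxicity. Fits run bidirectionally relative to DMSO.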

[6] = read-out: Plasminogen activator inhibitor-1 (PAI1), SERPINE1 (gene 5054); experiment: BSK_BE3C_PAI1: BioMAP Diversity Plus: BE3C Assay for Plasminogen activator inhibitor-1 (PAI1) Biomarker Activity (AID 2283037); conditions: primary human bronchial epithelial cells; actives raise or lower the signal
Summary of the method: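 PAI-1 biomarker levels in treated human bronchial epithelial cells are determined by ELISA at 24 h. Both increases and decreases relative to DMSO are fitted.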

[7] = read-out: urokinase plasminogen activator (uPA), PLAU (gene 5328); experiment: BSK_BE3C_uPA: BioMAP Diversity Plus: BE3C Assay for urokinase plasminogen activator (uPA) Biomarker Activity (AID 2283038); conditions: primary human bronchial epithelial cells; actives raise or lower the signal
Summary of the method: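 Bronchial epithelial cells (human, primary); chemical 24 h; uPA by ELISA; bidirectional fit vs DMSO. SRB (0.1%, after 10% TCA fixation, 560 nm) in parallel cultures for cytotoxicity.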

[8] = read-out: Urokinase-type plasminogen activator receptor (uPAR), PLAUR (gene 5329); experiment: BSK_BE3C_uPAR: BioMAP Diversity Plus: BE3C Assay for Urokinase-type plasminogen activator receptor (uPAR) Biomarker Activity (AID 2283039); conditions: primary human bronchial epithelial cells; actives raise or lower the signal
Summary of the method: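 A uPAR ELISA serves as the readout, taken 24 h after treating primary human bronchial epithelial cells. Responses in either direction are fitted against DMSO, which defines baseline activity.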

[9] = read-out: Interleukin-6 (IL6), IL6 (gene 3569); experiment: BSK_CASM3C_IL6: BioMAP Diversity Plus: CASM3C Assay for Interleukin-6 (IL6) Biomarker Activity for (AID 2283040); conditions: primary human coronary artery smooth muscle cells; actives raise or lower the signal
[10] = read-out: Tissue plasminogen activator (tPA), PLAT (gene 5327); experiment: BSK_BE3C_tPA: BioMAP Diversity Plus: BE3C Assay for Tissue plasminogen activator (tPA) Biomarker Activity (AID 2283041); conditions: primary human bronchial epithelial cells; actives raise or lower the signal
Summary of the method: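 Bidirectional curve fitting relative to DMSO defined activity, with tPA detected by ELISA in chemically treated human bronchial epithelial primary cells at 24 hours.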

[11] = read-out: Interleukin-8 (IL8), CXCL8 (gene 3576); experiment: BSK_CASM3C_IL8: BioMAP Diversity Plus: CASM3C Assay for Interleukin-8 (IL8) Biomarker Activity (AID 2283042); conditions: primary human coronary artery smooth muscle cells; actives raise or lower the signal;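 also: IL-8 protein level quantified by ELISA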
[12] = read-out: Human Leukocyte Antigen - DR isotype (HLADR), HLA-DRA (gene 3122); experiment: BSK_CASM3C_HLADR: BioMAP Diversity Plus: CASM3C Assay for Human Leukocyte Antigen - DR isotype (HLADR) Biomarker Activity (AID 2283043); conditions: primary human coronary artery smooth muscle cells; actives raise or lower the signal;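 also: cell-surface HLA-DR protein level quantified by ELISA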
[13] = read-out: Macrophage colony-stimulating factor (MCSF), CSF1 (gene 1435); experiment: BSK_CASM3C_MCSF: BioMAP Diversity Plus: CASM3C Assay for Macrophage colony-stimulating factor (MCSF) Biomarker Activity (AID 2283044); conditions: primary human coronary artery smooth muscle cells; actives raise or lower the signal;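 also: M-CSF protein amount quantified by ELISA after 24 h exposure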
[14] = read-out: Low-density lipoprotein receptor (LDLR), LDLR (gene 3949); experiment: BSK_CASM3C_LDLR: BioMAP Diversity Plus: CASM3C Assay for Low-density lipoprotein receptor (LDLR) Biomarker Activity (AID 2283045); conditions: primary human coronary artery smooth muscle cells; actives raise or lower the signal;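 also: LDLR protein level on the cell surface quantified by ELISA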
[15] = read-out: Monocyte Chemoattractant Protein-1 (MCP1), CCL2 (gene 6347); experiment: BSK_CASM3C_MCP1: BioMAP Diversity Plus: CASM3C Assay for Monocyte Chemoattractant Protein-1 (MCP1) Biomarker Activity (AID 2283046); conditions: primary human coronary artery smooth muscle cells; actives raise or lower the signal;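 also: MCP-1 level quantified by ELISA 24 h after dosing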
[16] = BSK_CASM3C_Proliferation: Cell Proliferation Assessment in the BioMAP Diversity Plus: CASM3C Assay (AID 2283047); conditions: primary human coronary artery smooth muscle cells;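 also: sulforhodamine B total protein stain as relative cell number at 560 nm; sub-confluent cells exposed 48 h before staining; fitted both ways against DMSO so gain or loss of cell number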
[17] = read-out: Monokine induced gamma interferon (MIG), CXCL9 (gene 4283); experiment: BSK_CASM3C_MIG: BioMAP Diversity Plus: CASM3C Assay for Monokine induced gamma interferon (MIG) Biomarker Activity (AID 2283048); conditions: primary human coronary artery smooth muscle cells; actives raise or lower the signal
[18] = read-out: serum amyloid A (SAA), SAA1 (gene 6288); experiment: BSK_CASM3C_SAA: BioMAP Diversity Plus: CASM3C Assay for serum amyloid A (SAA) Biomarker Activity (AID 2283049); conditions: primary human coronary artery smooth muscle cells; actives raise or lower the signal;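 also: SAA protein level quantified by ELISA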
[19] = read-out: Monokine induced gamma interferon (MIG), CXCL9 (gene 4283); experiment: BSK_BE3C_MIG: BioMAP Diversity Plus: BE3C Assay for Monokine induced gamma interferon (MIG) Biomarker Activity (AID 2283035); conditions: primary human bronchial epithelial cells; actives raise or lower the signal
Summary of the method: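 Primary human bronchial epithelial cells treated for 24 h; MIG levels measured by ELISA, fitted bidirectionally versus DMSO. Parallel SRB total-protein staining assessed cytotoxicity.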

[20] = read-out: Transforming growth factor beta 1 (TGFb1), TGFB1 (gene 7040); experiment: BSK_BE3C_TGFb1: BioMAP Diversity Plus: BE3C Assay for Transforming growth factor beta 1 (TGFb1) Biomarker Activity (AID 2283036); conditions: primary human bronchial epithelial cells; actives raise or lower the signal
Summary of the method: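 In this human primary bronchial epithelial system, an ELISA quantified TGF-b1 one day after dosing. Endpoint changes in either direction were fitted relative to DMSO.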

Measured: AC50

O=C(O)C(F)(F)OC(F)(F)C(F)(F)OC(F)(F)C(F)(F)OC(F)(F)F
inactive: [1] | [2] | [3] | [4] | [5] | [6] | [7] | [8] | [9] | [10] | [11] | [12] | [13] | [14] | [15] | [16] | [17] | [18]
active: [3] 9.98 µM | [5] 7.49 µM

Cc1ccc(O)c(-n2nc3ccccc3n2)c1
inactive: all assays above

C=CC(=O)OCC(F)(F)C(F)(F)C(F)(F)C(F)(F)C(F)(F)C(F)(F)C(F)(F)C(F)F
not listed: [20]
inactive: all other assays above

NC(=O)C(F)(F)C(F)(F)C(F)(F)C(F)F
not listed: [20]
inactive: all other assays above

NC(O)(C(F)(F)F)C(F)(F)F
inactive: [1] | [2] | [3] | [4] | [5] | [19] | [6] | [7] | [8] | [9] | [10] | [11] | [12] | [13] | [14] | [15] | [16] | [17] | [18]
active: [13] 43.4 µM

OCC(O)CC(F)(F)C(F)(F)C(F)(F)C(F)(F)C(F)(F)C(F)(F)C(F)(F)C(F)(F)F (stereo unspecified)
not listed: [20]
inactive: all other assays above

O=S(=O)(O)CCC(F)(F)C(F)(F)C(F)(F)C(F)(F)C(F)(F)C(F)(F)C(F)(F)C(F)(F)F
inactive: [1] | [2] | [4] | [19] | [6] | [7] | [8] | [9] | [10] | [11] | [12] | [13] | [14] | [15] | [16] | [17] | [18]
active: [3] 20.4 µM and 25.3 µM | [5] 16.8 µM and 24.1 µM | [6] 8.09 µM

OCC(F)(F)C(F)(F)C(F)(F)CO
not listed: [20]
inactive: all other assays above

Brc1nc2ccccc2s1
inactive: all assays above

O=C1C=CC(=O)N1c1ccc(Cc2ccc(N3C(=O)C=CC3=O)cc2)cc1
active: [1] 9.9 µM | [2] 10.6 µM | [3] 2.8 µM | [4] 9.59 µM | [5] 2.6 µM | [19] 6.3 µM | [20] 1.6 µM | [6] 3.54 µM | [7] 2.62 µM | [8] 3.31 µM | [9] 9.64 µM | [10] 3.46 µM | [11] 11 µM | [12] 2.88 µM | [13] 5.07 µM | [14] 2.03 µM | [15] 4.19 µM | [16] 0.688 µM | [17] 5.42 µM | [18] 3.21 µM
